A selection: hits, their analogues and other compounds. The true share with any hit is near 1.3%.
SUMO HTRF inh: inhibitors of human SUMOylation (UBC9) | HTRF SUMOylation assay, SAE1/SAE2 + UBC9, in vitro | AID 2006 | P63279 | actives 0.36% (n = 290,000) | inhibition, % at 35 µM; in the data active means inhibition above about 50%, passing the limit was not always enough; inconclusive means no clear call, values can overlap the other calls
Target sequence (P63279 whole entry, looked up): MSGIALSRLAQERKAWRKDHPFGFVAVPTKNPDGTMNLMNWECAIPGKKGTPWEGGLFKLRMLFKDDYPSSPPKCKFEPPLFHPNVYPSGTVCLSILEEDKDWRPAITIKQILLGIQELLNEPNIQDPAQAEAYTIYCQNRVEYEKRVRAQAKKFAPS
14-3-3 Bad PPI: disrupts binding of bovine 14-3-3 zeta to phospho-Bad peptide | actives 0.71% (n = 220,000) | P63103 | inhibition, % at 21.7 µM | TR-FRET 14-3-3zeta/Dy647-pBad peptide displacement, 1 h;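 active means inhibition above about 70%, limit read from the data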;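 further: 0% = full 14-3-3 plus peptide FRET controls and 100% = background without 14-3-3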
Target sequence (P63103 whole entry, looked up): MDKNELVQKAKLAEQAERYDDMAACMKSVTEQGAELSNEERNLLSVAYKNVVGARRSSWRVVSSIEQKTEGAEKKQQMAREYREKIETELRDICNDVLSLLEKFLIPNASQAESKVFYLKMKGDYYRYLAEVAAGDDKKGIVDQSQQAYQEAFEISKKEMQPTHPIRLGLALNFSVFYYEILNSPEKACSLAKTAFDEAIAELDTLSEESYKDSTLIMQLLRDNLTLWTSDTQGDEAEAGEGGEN
NCF1 inh: inhibitors of human p47phox binding. p47phox/p22phox peptide binding, fluorescence polarization, 2 h. inhibition, % at 24.7 µM. actives 0.53% (n = 220,000). AID 1274;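 further: 0% = p47phox with labelled peptide and 100% = labelled peptide alone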
eIF4E-4G inh: eIF4E/eIF4G interaction inhibition in translation initiation | inhibition, % at 21.7 µM | AID 782 | TR-FRET eIF4E-eIF4GI(517-606) binding, 2 h | actives 0.37% (n = 220,000);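 further: 0% = full FRET control wells and 100% = background wells lacking eIF4GI fragment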
Numbers without * were called inactive; u = inconclusive; x = no result given; [ ] = another dose, or the depositor's remark.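 How the source made its calls, unless noted: active means inhibition above about 30% (limit read from the data); inactive means the rest.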

SMILES	SUMO HTRF inh	14-3-3 Bad PPI	NCF1 inh	eIF4E-4G inh
CC(C)C(=O)Nc1ccc(NC(=O)c2cccc(F)c2)cn1	25	76*	-15	0
COC(=O)C1(Cc2ccc(O)c(CC3OC3(C)C)c2)OC(=O)C(O)=C1c1ccc(O)cc1 (configuration not stated)	-13	3	-7	96*
COc1ccccc1C(=O)N=Nc1c(O)[nH]c2ccc([N+](=O)[O-])cc12	-1	29	3	10
N#CCCN(Cc1ccccc1)S(=O)(=O)c1cccs1	2	x	x	x
O=C(N/N=C/c1cn(Cc2cccc(F)c2)c2ccccc12)c1cc(O)cc(O)c1	66*	x	x	x
CCN(CC)c1ccc(C=C(c2nnnn2-c2ccc(C)cc2)c2nnnn2-c2ccc(C)cc2)cc1	6	-6	-33	3
Cc1noc(C)c1S(=O)(=O)Nc1ccc(C(=O)NC2CCCCC2C)cc1 (configuration not stated)	29	85*	2	1
CCCNC(=O)Cn1nc([N+](=O)[O-])c([N+](=O)[O-])c1C	7	-19	-12	5
CCOc1cc(/C=N/N=C(\N)c2nonc2N)cc(Br)c1OCc1cccc2ccccc12	56*	15	-3	-16
Cc1cc(C)n(-c2nc3ccccc3nc2Nc2ccc(CC(=O)O)cc2)n1	12	-5	-7	-3
COC(=O)c1ccc2c(=O)n(Cc3ccco3)c(SCC(=O)Nc3cc(C)on3)nc2c1	25	-1	0	-6
N#CCOc1ccc2oc(-c3ccco3)cc(=O)c2c1	52*	-5	-10	2
O=c1oc2c(O)c(O)cc3c(=O)oc4c(O)c(O)cc1c4c23	u	98*[fluorescence artefact?]	-37	56*[fluorescence artefact?]
COc1ccc(C(=O)Nc2ccc3oc(Cc4ccc(Cl)cc4)nc3c2)cc1OC	-4	0	-35	53*
CCOc1cc(N2CCOCC2)c(OCC)cc1NC(=O)c1cc(-c2ccco2)nc2ccccc12	46	63	30*	8
O=C(N/N=C/c1cccnc1)c1cccc(S(=O)(=O)Nc2cccc(Cl)c2)c1	27	-3	-3	1
O=C(O)C1CCCCC1C(=O)NCCc1ccncc1 (configuration not stated)	-2	72*	-12	-1
COc1ccc(C)cc1NC(=O)C1CCN(S(=O)(=O)c2cccc3cccnc23)CC1	-3	9	-2	0
O=C(OCC1CC(c2ccccn2)=NO1)c1ccc(Br)cc1 (configuration not stated)	19	-4	-1	42*
Cn1c(C(=O)N2COCC2(C)C)cc2c(=O)n3ccccc3nc21	53*	-5	-2	1
COCCNC(=O)c1ccc2c(=O)n(Cc3ccco3)c(SCC(=O)Nc3ccc(OC)cc3OC)nc2c1	20	x	x	x
CCc1ccc(NC(=O)C2CCCN2S(=O)(=O)c2ccc3c(c2)n(C)c(=O)c(=O)n3C)cc1 (configuration not stated)	13	2	1	4
CCCCn1c2ccccc2c2cc(CC(N)=O)ccc21	-4	16	-8	11
O=c1c(-c2ccccc2)coc2c(CN3CCCC3)c(O)ccc12	50*	-14	-12	76*
O=C(C1CCC(CNS(=O)(=O)c2cccs2)CC1)N1CCN(c2ccc(F)cc2)CC1 (configuration not stated)	-14	x	x	x
SMILES	SUMO HTRF inh	14-3-3 Bad PPI	NCF1 inh	eIF4E-4G inh
Cc1c(C(=O)C(=O)N2CC=C(c3ccccc3)CC2)c2ccccc2n1C	4	7	-59	-2
Cc1ccc2nc(-c3ccccc3)cn2c1	4	60	-10	-3
Oc1cccc(/C=N/Nc2cc(N3CCCC3)nc(N3CCCC3)n2)c1	93*	-11	-26	-1
CCCOc1ccc(-c2nnn(CC(=O)N3CCCCC3)n2)cc1	18	-3	0	-9
CC1=Nc2cccc3cccc(c23)N1C	79*	7	7	27
CCOC(=O)C1CCCCN1Cc1cccc(OC)c1OC (configuration not stated)	0	76*	-1	4
CCC1=C(OC(=O)N(CC)CC)N2C(=O)OC(=NCCOC)[C@]2(Cc2ccccc2)[C@H]2C1=CC[C@H]1C(=O)N(C)C(=O)[C@H]12	-5	0	-10	0
CCNc1ccc2noc3c2c1C(=O)c1ccccc1-3	-103	-14	-279	7
Cc1nn(-c2ccccc2)c(Cl)c1/C=N/Nc1ccc(S(=O)(=O)Nc2ccccc2C(=O)O)cc1[N+](=O)[O-]	62*	88*[fluorescence artefact?]	-20	26
O=C(Nc1ccccn1)c1cc2cc([N+](=O)[O-])ccc2s1	10	47	11	5

Assay outcomes (PubChem BioAssay)
